The list is not random: actives were taken first. Their share in the collection is about 5.7%.
TGFb inhibitor: qHTS for Inhibitors of TGF-b. HepG2 CAGA-GFP TGF-b/SMAD3 reporter, GFP fluorescence, 18 h; TGF-beta stimulated, 500 pg/mL final. Potency, µM (titrated, usually from 46.1 µM), for inactives: at the top dose activity, negative = inhibition, hits mostly inhibitors. hit rate 1.2% among 410,000. AID 588855, 2011; further: potency means the concentration at half of the fitted maximal effect; on the % scale 0 is the no-effect control and ±100 the full control effect; nearly all actives have a fitted effect of over 65% in size
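GFP signal (ex488/em500-530) from TGF-beta-stimulated HEPG2 CAGA-GFP cells, 500 pg/mL final, 18 h at 37 degrees C in DMEM plus 1% FBS, normalized to unstimulated and DMSO-stimulated controls.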
S2 tox: Viability Counterscreen for Primary qHTS for Inhibitors of ATXN expression | AID 651635, 2014 | Potency, µM (series often up to 56.7 µM), actives largely listed as cytotoxic | S2 cells (HEK-293 line with an ATXN2-luciferase reporter) viability, CellTiter-Fluor protease fluorescence, 24 h | hit rate 0.49% among 400,000; further: potency means the concentration at half of the fitted maximal effect; nearly all actives have a fitted effect of over 40% in size
HepG2 tox: qHTS for Inhibitors of TGF-b: Cytotox Counterscreen. HepG2 CAGA-GFP viability, ATP luminescence, 18 h. Potency, µM (doses to about 46.1 µM), for the others: at the top dose activity change, negative = cytotoxicity, actives largely listed as cytotoxic. hit rate 0.76% among 410,000. AID 588856, 2011; further: potency means the concentration at half of the fitted maximal effect
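CellTiter-Glo luminescence gave cytotoxicity after 18 hours at 37 degrees C. The cells were HepG2 CAGA-GFP in 1% FBS DMEM, stimulated with 500 pg/mL TGF-beta after compound addition. %Activity was normalised to no-cell wells (complete cell-killing) and DMSO (no toxicity), and curves were fitted and classified.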
ATXN2 expr inh: Primary qHTS for Inhibitors of ATXN expression. HEK-293 ATXN2-luciferase reporter, luminescence, 24 h. Potency, µM (top dose mostly 57 µM), without a hit: at the highest dose activity change, negative = inhibition, hits mostly inhibitors. hit rate 0.72% among 360,000. AID 1745845, 2022; further: potency means the concentration at half of the fitted maximal effect; on the % scale 0 is the no-effect control and ±100 the full control effect; nearly all actives have a fitted effect of over 55% in size
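qHTS (up to 57 uM final) was run with 24 h compound exposure of reporter cells at 37 °C. Each well was multiplexed: SteadyGlo luminescence measured ATXN2-luciferase expression after a fluorogenic Gly-Phe-AFC viability readout (25 uM final).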
IL-1B inflam inh: qHTS for Inhibitors of Inflammasome Signaling: IL-1-beta AlphaLISA Primary Screen | THP-1 LPS/ATP IL-1B secretion, AlphaLISA, 16 h; stronger effect = lower value | activity change, % at 57.5 µM | hit rate 4.7% among 360,000; in the data active means activity change below about -50%; inconclusive means mostly about -30% to -49%; further: on the % scale 0 is the no-effect control and ±100 the full control effect
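THP-1 cells pretreated 1 hr with compounds (up to 57.5 uM final), then stimulated with LPS (250 ng/mL final) plus ATP (1.25 mM final); secreted IL-1B measured by AlphaLISA after 16 hr, decreased signal indicating inhibition.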
* marks the source's active call; other numbers are inactive results; i = inactive; ? = inconclusive; nt = no result shown; ! = repeats disagree. Unless noted, the call rests on the fitted dose curve; in most records, active means well fitted curve in the direction sought with a large enough effect; inconclusive means small, poorly fitted or top-dose-only effect, or another doubt; inactive means no such curve, though single readings can be large; an effect the other way counts as inactive or inconclusive.

SMILES	TGFb inhibitor	S2 tox	HepG2 tox	ATXN2 expr inh	IL-1B inflam inh
O=C(Cc1cccs1)N/N=C/C(Cl)=C/c1ccccc1	-26%	i	-27%	-3%	4
CC(C)(C)c1ccc(S(=O)(=O)CC(O)CSc2nc3c(cc2C#N)CCCC3)cc1 (stereo unspecified)	4%	i	4%	4%	16
N#CCCN(Cc1cccnc1)S(=O)(=O)c1ccc2ccccc2c1	-3%	?	10µM*	-19%	2
Cc1[nH]n(-c2ncc(-c3ccccc3)s2)c(=O)c1C(c1ccc(Br)cc1)C(C#N)C#N (stereo unspecified)	?	i	11%	-30%	-64*
COc1cc(/C=C/C(=O)c2ccc(Cl)s2)cc(OC)c1O	?	?	-85%	?	-105*
CCc1ccc(/C=C2\SC(=S)N(CCCC(=O)NCCCN3CCOCC3)C2=O)cc1	-16%	10µM*	-41%	nt	-57*
CC(C)c1ccc(NC(=O)c2cc3c(=O)[nH]c4ccccc4c3n2C)cc1	9%	i	-11%	-16%	nt
CCc1nnc(SCC(=O)Nc2cc(Cl)c(OC)cc2OC)c2cc3oc(C)cc3n12	-8%	nt	-1%	nt	nt
CC(C)NC(=O)NC(=O)CSc1nnc(COc2ccccc2F)n1C(C)C1CC2CCC1C2 (stereo unspecified)	?	?	-106%	?	-52*
CC(C)(C)OC(=O)N1CCN(C(=O)c2[nH]cnc2C(=O)N[C@@H](Cc2ccccc2)C(=O)OCc2ccccc2)CC1	?	i	-37%	?	-64*
CC(/C=N/NC(=O)c1ccncc1)=C\c1ccccc1	-7%	i	-7%	8%	-5
CSc1ncccc1C(=O)NCC1Cc2cc(-c3cnccn3)cc(Cl)c2O1 (stereo unspecified)	nt	i	nt	nt	nt
O=C1CCCC2=C1C(c1[nH]ncc1Cl)N=C(Nc1nc3ccccc3o1)N2 (stereo unspecified)	nt	nt	nt	38%	nt
Cc1[nH]nc2c1C(c1cn[nH]c1-c1ccc(F)cc1)C(C#N)=C(N)O2 (stereo unspecified)	2%	i	-12%	1%	-80*
Cc1ccccc1OCCC(=O)Nc1ccc(S(=O)(=O)N(C)C2CCN(C)CC2)cc1	1%	i	-20%	-3%	-61*
COc1cccc(CN2c3ccc(Br)cc3C(=O)CS2(=O)=O)c1	7.9µM*	i	1%	-1%	3
COc1cccc2sc(N(CCN(C)C)C(=O)c3ccc4c(c3)CCCC4)nc12	-26%	i	-39%	-23%	i
COc1cccc(-n2c(=O)c3sc4ccccc4c3n(CC(=O)Nc3cccc(Cl)c3)c2=O)c1	7.9µM*	?	-5%	3%	nt
CC(C)C[C@H]1CN=C(Nc2ccccc2)N1CCCC1CCCC1	?	?	-99%	?	-63*
OC(COc1ccc2c(c1)CCC2)CN1CCN(c2ccccc2F)CC1 (stereo unspecified)	?	i	-39%	-13%	-53*
CC(C)(C)n1ncc2c(=O)n(Cc3ccccc3C(F)(F)F)cnc21	6%	nt	-3%	nt	nt
CCOc1ccccc1NC(=O)Cn1c(=O)n(Cc2ccccc2)c(=O)c2c(C)c(C)sc21	1%	i	-40%	-9%	nt
O=C(NC1CCS(=O)(=O)C1)/C(=C\c1ccco1)NC(=O)c1ccccc1 (stereo unspecified)	-11%	i	-18%	-11%	-63*
CCN(CC(=O)Nc1cccc(OC)c1)C(=O)c1cnc(Cl)c(Cl)c1	0%	i	11%	2%	-83*
CCCCCCCCN1C(=O)[C@H](CC(=O)NCc2ccc(OC)c(OC)c2)C[C@@]2(C(=O)OCC)CCC=C12	nt	nt	nt	nt	-77*
SMILES	TGFb inhibitor	S2 tox	HepG2 tox	ATXN2 expr inh	IL-1B inflam inh
COc1ccccc1CNC(=O)CCCCn1c(=O)c2ccccc2n(CC(=O)Nc2c(C)cc(C)cc2C)c1=O	4%	i	6%	0%	nt
O=S(=O)(Nc1ccc(-c2nnc(SCc3ccc(Cl)cc3)o2)cc1)c1ccccc1	?	i	-15%	-23%	-79*
Cc1ccc(-c2nc(=Nc3c(C)cc(C)cc3C)sn2-c2ccccc2)cc1	5.6µM*	nt	-29%	nt	nt
COc1ccccc1NC(=O)COC(=O)c1ccc([N+](=O)[O-])s1	?	i	-13%	nt	0
CCN(c1ccccc1)S(=O)(=O)c1ccc(NC(=O)c2nc(SC)ncc2Cl)cc1	?	?	-48%	-16%	nt
Nc1c(C(=O)Nc2ccc(C(=O)O)cc2)sc2nc3c(cc12)CCCC3	-8%	i	14%	82%	nt
CCOC(=O)N1CCc2c(sc3c2c(=O)n(Cc2ccccc2)c(=O)n3CC(=O)Nc2ccccc2F)C1	-27%	nt	-16%	nt	nt
CCCN(CCC)CCCNC(=O)c1cc2c(=O)n(C)c3ccccc3c2n1C	14%	?	-33%	?	-65*
Cc1ccccc1S(=O)(=O)NC1OC(=O)C(Cl)=C1Cl (stereo unspecified)	?	i	14%	2%	-107*
CCN(Cc1ccccc1)C(=O)C(CC(C)C)NS(=O)(=O)c1ccc2c(c1)CCN2C(C)=O (stereo unspecified)	0%	i	-18%	0%	nt
Cc1c(Cn2cnc3c(cnn3C(C)(C)C)c2=O)cccc1C(F)(F)F	-27%	nt	-7%	nt	nt
O=C(NCCNC(=O)c1ccccn1)c1ccc(Cl)cc1	10%	i	8%	-11%	1
Cc1ccc(NC(=O)c2ccc(NCCc3ccccc3)c([N+](=O)[O-])c2)cc1F	5%	?	-5%	-16%	3
CCOC(=O)c1c(CSc2ccccc2)n(C)c2cc(Br)c(O)c(CN(C)C)c12	?	i	-25%	?	-86*
Cc1cccc(NC(=O)C(=O)c2cc(C)n(-c3ccccc3)c2C)c1C	0%	i	-15%	27%	nt
CC(=O)c1cccc(S(=O)(=O)N2CCCC(c3nc4c(nnn4Cc4ccc(C)cc4)c(=O)[nH]3)C2)c1 (stereo unspecified)	-16%	i	-19%	-3%	-55*
CN(C)c1c(Cl)cc(/C=C/c2ccnc3ccccc23)cc1Br	?	nt	-26%	nt	nt
O=C(Nc1ccc(Br)cc1)C1CCN(C(=O)c2ccc(F)cc2)CC1	?	i	-42%	-17%	-73*
CC1CCN(c2nc3nonc3nc2Nc2ccc(F)cc2)CC1	?	i	2%	-10%	-76*
CCC(=O)N1CCc2cc(S(=O)(=O)CCC(=O)N3CCN(c4cccc(C)c4)C(C)C3)ccc21 (stereo unspecified)	-4%	i	-32%	?	nt
COc1ccc(CNCC(O)(c2ccc(Cl)cc2)c2ccc(Cl)cc2)cc1	0%	?	10µM*	?	-16
CC(C)(C)c1ccc(-n2ncc3c2CCCC3NC(=O)CN2CCCC2=O)cc1 (stereo unspecified)	-42%	i	13µM*	-12%	i
Cc1ccc(NC2=C(Cl)C(=O)OC2OC(=O)c2ccco2)cc1C (stereo unspecified)	-17%	i	-18%	3%	-87*
Cc1cc(C)n(-c2nc(NCCN(C)C)c3c4c(sc3n2)COC(C)(C)C4)n1	?	i	-90%	?	nt
Fc1cnc(Cl)nc1N1CCN(c2ccccc2)CC1	0%	i	-9%	-11%	30
CCCCCCC[n+]1ccc(/C=C/c2c(C)[nH]c3ccccc23)c2ccccc21	13µM*	nt	-114%	nt	nt

Bioassay records deposited in PubChem BioAssay by National Center for Advancing Translational Sciences (NCATS).
